# Data: article PMC8384837, “Expanding the binding specificity for RNA recognition by a PUF domain”
# Columns and labels:
# Experiment in all cases: yeast three-hybrid, YBZ-1, SC-Leu-His + 0.5 mM 3-AT, 4 days
# Details in all cases: tags: N-Gal4 AD-HA kept; label: inside an RPR1-promoter hybrid RNA with tandem MS2 sites; ssRNA
# [1] = target: PUM1 PUF domain R4-WGC (Homo sapiens, UniProt Q14671 828-1176, N971W;H972G;Q975C)
# Method in brief: (§1)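 Repeat regions from input (SC-Leu) and selection (SC-Leu-His + 0.5 mM 3-AT) plates were PCR-amplified and Illumina-sequenced after four days of growth. The cells were strain YBZ-1 with a LexA–MS2 coat fusion and a HIS3 reporter, co-expressing Pumilio-1 PUF domain libraries and matching RNA elements from a centromeric plasmid. The interaction score is the log change in variant frequency from input to selection, taken in log2 with a pseudocount of 1 for absent variants.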
# [2] = target: PUM1 PUF domain R7-RVL (Homo sapiens, UniProt Q14671 828-1176, S1079R;N1080V;E1083L)
# Sequence of PUM1 PUF domain R7-RVL (Q14671 828-1176 S1079R/N1080V/E1083L): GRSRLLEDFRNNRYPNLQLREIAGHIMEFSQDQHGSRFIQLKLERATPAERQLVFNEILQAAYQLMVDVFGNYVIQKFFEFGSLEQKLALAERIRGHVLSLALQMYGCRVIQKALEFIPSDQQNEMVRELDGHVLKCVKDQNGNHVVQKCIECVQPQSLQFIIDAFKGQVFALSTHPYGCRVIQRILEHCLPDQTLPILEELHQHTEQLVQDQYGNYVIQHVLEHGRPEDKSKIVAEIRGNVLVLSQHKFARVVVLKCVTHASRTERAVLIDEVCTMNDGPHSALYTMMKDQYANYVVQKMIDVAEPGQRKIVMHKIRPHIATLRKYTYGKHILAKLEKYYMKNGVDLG
# Method in brief: as §1
# [3] = target: PUM1 PUF domain R3-IWA (Homo sapiens, UniProt Q14671 828-1176, C935I;R936W;Q939A)
# Sequence of PUM1 PUF domain R3-IWA (Q14671 828-1176 C935I/R936W/Q939A): as the sequence (Q14671 828-1176 S1079R/N1080V/E1083L) above, with C108I, R109W, Q112A, R252S, V253N, L256E counted along it
# Method in brief: as §1
# [4] = target: PUM1 PUF domain R5-QWN (Homo sapiens, UniProt Q14671 828-1176, C1007Q;R1008W;Q1011N)
# Sequence of PUM1 PUF domain R5-QWN (Q14671 828-1176 C1007Q/R1008W/Q1011N): as the sequence (Q14671 828-1176 S1079R/N1080V/E1083L) above, with C180Q, R181W, Q184N, R252S, V253N, L256E counted along it
# Method in brief: as §1
# [5] = target: PUM1 PUF domain R5-RQS (Homo sapiens, UniProt Q14671 828-1176, C1007R;R1008Q;Q1011S)
# Sequence of PUM1 PUF domain R5-RQS (Q14671 828-1176 C1007R/R1008Q/Q1011S): as the sequence (Q14671 828-1176 S1079R/N1080V/E1083L) above, with C180R, R181Q, Q184S, R252S, V253N, L256E counted along it
# Method in brief: as §1
# [6] = target: PUM1 PUF domain R5-RRL (Homo sapiens, UniProt Q14671 828-1176, C1007R;Q1011L)
# Sequence of PUM1 PUF domain R5-RRL (Q14671 828-1176 C1007R/Q1011L): as the sequence (Q14671 828-1176 S1079R/N1080V/E1083L) above, with C180R, Q184L, R252S, V253N, L256E counted along it
# Method in brief: as §1
# [7] = target: PUM1 PUF domain R1-GLR (Homo sapiens, UniProt Q14671 828-1176, S863G;R864L;Q867R)
# Sequence of PUM1 PUF domain R1-GLR (Q14671 828-1176 S863G/R864L/Q867R): as the sequence (Q14671 828-1176 S1079R/N1080V/E1083L) above, with S36G, R37L, Q40R, R252S, V253N, L256E counted along it
# Method in brief: as §1
# [8] = target: PUM1 PUF domain R8-RFV (Homo sapiens, UniProt Q14671 828-1176, N1122R;Y1123F;Q1126V)
# Sequence of PUM1 PUF domain R8-RFV (Q14671 828-1176 N1122R/Y1123F/Q1126V): as the sequence (Q14671 828-1176 S1079R/N1080V/E1083L) above, with R252S, V253N, L256E, N295R, Y296F, Q299V counted along it
# Method in brief: as §1
# [9] = target: PUM1 PUF domain R5-CHG (Homo sapiens, UniProt Q14671 828-1176, R1008H;Q1011G)
# Sequence of PUM1 PUF domain R5-CHG (Q14671 828-1176 R1008H/Q1011G): as the sequence (Q14671 828-1176 S1079R/N1080V/E1083L) above, with R181H, Q184G, R252S, V253N, L256E counted along it
# Method in brief: as §1
# [10] = target: PUM1 PUF domain R4-VSI (Homo sapiens, UniProt Q14671 828-1176, N971V;H972S;Q975I)
# Sequence of PUM1 PUF domain R4-VSI (Q14671 828-1176 N971V/H972S/Q975I): as the sequence (Q14671 828-1176 S1079R/N1080V/E1083L) above, with N144V, H145S, Q148I, R252S, V253N, L256E counted along it
# Method in brief: as §1
# Sequence of PUM1 PUF domain R4-WGC (Q14671 828-1176 N971W/H972G/Q975C): as the sequence (Q14671 828-1176 S1079R/N1080V/E1083L) above, with N144W, H145G, Q148C, R252S, V253N, L256E counted along it
sequence,measurement,setting,value
GGCUAGAACUAGUGGAUCCCCCGGCGCCCGGCGGCUCGAGCCCGGGUAAGUGUACAUAGUCUGCAUGCCGCCGGGCGCCAUGCCUGCAGGUCGACUCUAGAAAACAUG,binding signal,[1],1.65 log2 enrichment (interaction score)
GGCUAGAACUAGUGGAUCCCCCGGCGCCCGGCGGCUCGAGCCCGGGUAAGUUUAAAUAGUCUGCAUGCCGCCGGGCGCCAUGCCUGCAGGUCGACUCUAGAAAACAUG,binding signal,[2],3.33 log2 enrichment (interaction score)
GGCUAGAACUAGUGGAUCCCCCGGCGCCCGGCGGCUCGAGCCCGGGUAAGUGUAUAUAGUCUGCAUGCCGCCGGGCGCCAUGCCUGCAGGUCGACUCUAGAAAACAUG,binding signal,[1],4.53 log2 enrichment (interaction score)
GGCUAGAACUAGUGGAUCCCCCGGCGCCCGGCGGCUCGAGCCCGGGUAAGUGUAAGUAGUCUGCAUGCCGCCGGGCGCCAUGCCUGCAGGUCGACUCUAGAAAACAUG,binding signal,[3],5.56 log2 enrichment (interaction score)
GGCUAGAACUAGUGGAUCCCCCGGCGCCCGGCGGCUCGAGCCCGGGUAAGUGUGAAUAGUCUGCAUGCCGCCGGGCGCCAUGCCUGCAGGUCGACUCUAGAAAACAUG,binding signal,[4],4.78 log2 enrichment (interaction score)
same,binding signal,[5],1.05 log2 enrichment (interaction score)
same,binding signal,[6],1.14 log2 enrichment (interaction score)
GGCUAGAACUAGUGGAUCCCCCGGCGCCCGGCGGCUCGAGCCCGGGUAAGUGUAAAUCGUCUGCAUGCCGCCGGGCGCCAUGCCUGCAGGUCGACUCUAGAAAACAUG,binding signal,[7],3.78 log2 enrichment (interaction score)
GGCUAGAACUAGUGGAUCCCCCGGCGCCCGGCGGCUCGAGCCCGGGUAAGCGUAAAUAGUCUGCAUGCCGCCGGGCGCCAUGCCUGCAGGUCGACUCUAGAAAACAUG,binding signal,[8],6.22 log2 enrichment (interaction score)
GGCUAGAACUAGUGGAUCCCCCGGCGCCCGGCGGCUCGAGCCCGGGUAAGUGUCAAUAGUCUGCAUGCCGCCGGGCGCCAUGCCUGCAGGUCGACUCUAGAAAACAUG,binding signal,[9],1.6 log2 enrichment (interaction score)
same,binding signal,[5],4.99 log2 enrichment (interaction score)
same,binding signal,[6],3.98 log2 enrichment (interaction score)
GGCUAGAACUAGUGGAUCCCCCGGCGCCCGGCGGCUCGAGCCCGGGUAAGUGUAAAUAGUCUGCAUGCCGCCGGGCGCCAUGCCUGCAGGUCGACUCUAGAAAACAUG,binding signal,[9],3.32 log2 enrichment (interaction score)
same,binding signal,[10],2.13 log2 enrichment (interaction score)
same,binding signal,[5],1.32 log2 enrichment (interaction score)
same,binding signal,[1],2.66 log2 enrichment (interaction score)
same,binding signal,[6],1.79 log2 enrichment (interaction score)
same,binding signal,[8],6.16 log2 enrichment (interaction score)
same,binding signal,[3],5.07 log2 enrichment (interaction score)
GGCUAGAACUAGUGGAUCCCCCGGCGCCCGGCGGCUCGAGCCCGGGUAAGUGUAAAUUGUCUGCAUGCCGCCGGGCGCCAUGCCUGCAGGUCGACUCUAGAAAACAUG,binding signal,[7],2.9 log2 enrichment (interaction score)
GGCUAGAACUAGUGGAUCCCCCGGCGCCCGGCGGCUCGAGCCCGGGUAAGUGUUAAUAGUCUGCAUGCCGCCGGGCGCCAUGCCUGCAGGUCGACUCUAGAAAACAUG,binding signal,[9],3.47 log2 enrichment (interaction score)
same,binding signal,[5],5.24 log2 enrichment (interaction score)
same,binding signal,[6],4.45 log2 enrichment (interaction score)
